High-throughput results: PubChem, National Center for Advancing Translational Sciences (NCATS)
Compounds with a hit are over-represented: about 6.2% of the library has one in this group of screens.
HT1080 IDH1KD tx – qHTS for induction of synthetic lethality in tumor cells producing 2HG: qHTS for the HT-1080-IDH1KD cell line; Potency, µM (highest dose often 46.1 µM), without a hit: top-dose activity, negative = toxicity, actives largely listed as cytotoxic; HT-1080 IDH1 knockdown viability, ATP luminescence, 48 h; 360,000 tested, 2% active; AID 686971, 2013;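 note: 0% = DMSO wells and -100% = cell-free medium wells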
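HT-1080-IDH1KD cells (IDH1 knocked down), 750/well in RPMI with 5% FBS, treated with compound 48 h at 37 degrees C. Viability by CellTiter-Glo luminescence, normalised to DMSO and no-cell wells; concentration-response curves classed.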
KB-3-1 cytotox – qHTS assay for MDR1-selective chemotherapeutics: Primary screen using the parental adenocarcinoma cell KB-3-1 | 400,000 tested, 1.4% active | KB-3-1 viability, CellTiter-Glo ATP luminescence, 72 h | Potency, µM (doses to about 46.1 µM), most hits filed as cytotoxic | AID 1347075, 2019; note: % is set by controls: 0 for no effect and ±100 for the full control effect; nearly all actives have a fitted effect of over 60% in size
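Viability of parental KB-3-1 cells, measured by CellTiter-Glo luminescence, followed a 72 h incubation at 37 °C with pinned compounds in phenol-red-free DMEM containing 10% FBS.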
ATXN2 expr inh – Primary qHTS for Inhibitors of ATXN expression | Potency, µM (doses to about 57 µM), for inactives: top-dose activity change, negative = inhibition, most hits filed as inhibitors | HEK-293 ATXN2-luciferase reporter, luminescence, 24 h | AID 1745845, 2022 | 360,000 tested, 0.72% active; note: % is set by controls: 0 for no effect and ±100 for the full control effect; nearly all actives have a fitted effect of over 55% in size
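ATXN2-luciferase reporter cells (luciferase flanked by upstream and downstream ATXN2 gene portions) were treated 24 h at 37 °C with compounds at up to 57 uM. SteadyGlo luminescence gave expression; GF-AFC fluorescence gave viability.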
HT1080-NT tox – qHTS for induction of synthetic lethality in tumor cells producing 2HG: qHTS for the HT-1080-NT fibrosarcoma cell line; HT-1080-NT fibrosarcoma viability, CellTiter-Glo ATP luminescence, 48 h; Potency, µM (highest dose often 46.1 µM), for the others: at the top dose activity, negative = less viability, usual class: cytotoxic; 360,000 tested, 1.6% active; AID 686970, 2013;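 note: NT is the 2HG producing partner of a matched IDH1 knockdown line; 0% = DMSO-treated cells and -100% = media-only wells without cells; nearly all actives have a fitted effect of over 55% in size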
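HT-1080-NT; 750 cells/well; 5% FBS RPMI; 48 h compound, 37 degrees C; CellTiter-Glo luminescence; curve fitting and curve-class assignment.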
KB-V1 MDR tox – qHTS assay for MDR1-selective chemotherapeutics: Primary screen using the drug-selected MDR subline cells KB-V1 | KB-V1 MDR cells viability, CellTiter-Glo, 72 h | Potency, µM (series often up to 46.1 µM), hits mostly cytotoxic | 400,000 tested, 3.4% active | AID 1347076, 2019; note: % is set by controls: 0 for no effect and ±100 for the full control effect; nearly all actives have a fitted effect of over 60% in size
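Readout: CellTiter-Glo luminescence, 10 min after addition. Cells: KB-V1 MDR subline, 72 h at 37 degrees C with compound. Analysis: corrected, normalized data fitted to concentration-effect curves.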
S2 tox – Viability Counterscreen for Primary qHTS for Inhibitors of ATXN expression. Potency, µM (doses to about 56.7 µM), actives largely listed as cytotoxic. AID 651635, 2014. S2 cells (HEK-293 line with an ATXN2-luciferase reporter) viability, CellTiter-Fluor protease fluorescence, 24 h. 400,000 tested, 0.49% active; note: nearly all actives have a fitted effect of over 40% in size
* = called active by the depositor; i = inactive; ? = inconclusive; · = no result shown. Calls come from the whole dose curve; as a rule, active = well fitted curve in the direction sought with a large enough effect; inconclusive = small, poorly fitted or top-dose-only effect, or another doubt; inactive = no such curve, though single readings can be large; an effect the other way counts as inactive or inconclusive. Potency is the fitted concentration of half-maximal effect.

SMILES	HT1080 IDH1KD tx	KB-3-1 cytotox	ATXN2 expr inh	HT1080-NT tox	KB-V1 MDR tox	S2 tox
COc1cc(OC)cc(-c2c(C#Cc3ccsc3)c3cc(-c4ccccc4OC)ccc3n2C)c1	-3.2%	i	-6.6%	19.6%	i	i
C[C@H](NC(=O)c1sccc1OCc1ccc(Cl)cc1)c1ccccc1	·	·	21.7µM*	·	·	·
Cc1ccc(Nc2cc(C)nc(NCc3ccccc3)n2)cc1	18.4µM*	?	·	20.6µM*	11.6µM*	i
C[C@]12c3[nH]c4ccc(Cl)cc4c3CCN1C(=O)[C@@H](CC(=O)NCC13CC4CC(CC(C4)C1)C3)C[C@@H]2C(=O)N1CCCCC1	7.9%	i	?	4.3%	i	?
O=C(Cn1cnc([N+](=O)[O-])c1)c1ccc(Cl)cc1	8.1%	i	7.7%	8.6%	?	i
NC(=O)C1CCN(c2ncc(-c3ccc4c(c3)OCCO4)s2)CC1	·	i	·	·	i	·
CCC(C)(C)c1ccc(OCCCC[n+]2cccc(C)c2C)c(C(C)(C)CC)c1	20.6µM*	?	·	14.6µM*	i	·
COc1ccc(C(=O)N(C)c2ccccc2C(=O)NCCc2ccccc2)cc1	?	2.91µM*	-36.7%	-16.5%	5.8µM*	i
Cc1cc(C)cc(NC(=O)C2CC23CCN(Cc2ccc4ncccc4c2)CC3)c1 (stereo not drawn)	·	·	·	·	·	i
Cc1ccc(-n2c(SCC3CCCCO3)nnc2-c2ccco2)cc1 (stereo not drawn)	?	?	-3.2%	-18.9%	20.6µM*	i
COCCn1c(COc2ccc(OC)cc2)nc2ccccc21	-6.0%	i	53.5%	-5.3%	8.2µM*	i
COc1ccc2oc(-c3ccc(NC(=O)c4ccc(Cl)cc4Cl)cc3)nc2c1	·	i	0.2%	·	i	i
O=C(Nc1ccc2ccccc2c1)c1ccccc1O	23.1µM*	?	?	14.6µM*	?	i
CC(C)CC(=O)Nc1nc2ccc(S(=O)(=O)N3CCOCC3)cc2s1	18.4µM*	?	-9.1%	9.2µM*	?	i
COc1ccc2c(=O)cc(-c3ccncc3)oc2c1OC	23.1µM*	?	-24.8%	?	?	i
Cc1cc(CNC(=O)c2cnn(-c3nccc(-c4cc(C)sc4C)n3)c2C2CC2)on1	·	·	·	·	·	i
C=C1C(=O)O[C@@H]2[C@H]1CC[C@H](C)[C@]1(O)CCC(=O)[C@@]21C	?	?	-18.3%	?	i	?
CO[C@@H]1CN(C)C(=O)c2ccc(NC(=O)C3CCCC3)cc2OC[C@@H](C)N(Cc2ccc(F)cc2)C[C@H]1C	-21.5%	?	·	-18.8%	23.1µM*	·
Cc1ccc(C(=O)NCC(=O)OCc2cc(=O)n3nc(C4CC4)sc3n2)cc1	·	i	5.7%	·	i	i
COC1CCN(Cc2cn(Cc3ccccc3)nc2-c2cc3ccccc3o2)CC1	25.9µM*	?	?	?	?	?
Cc1cccc(CS(=O)(=O)c2ncc(Cl)c(C(=O)NCc3ccc4c(c3)OCO4)n2)c1	-16.5%	i	·	-12.6%	i	?
Cc1ccc(Cn2c(=N)n(CC(=O)c3ccc([N+](=O)[O-])cc3)c3ccccc32)cc1	-13.5%	18.4µM*	20µM*	-3.2%	14.6µM*	·
CCC(C)NC(=O)CC(NS(=O)(=O)c1ccc(C)cc1)c1ccc(OC)cc1 (stereo not drawn)	11.3%	i	7.9%	0.0%	8.2µM*	i
COc1cccc(C(=O)N/N=C(\C)c2ccc(NC(=O)Cc3ccccc3)cc2)c1OC	1.1%	i	13.4%	12.5%	i	i
Cc1ccccc1NNC(=O)C(=O)NNc1ccccc1C	18.4µM*	?	·	-6.9%	i	i
SMILES	HT1080 IDH1KD tx	KB-3-1 cytotox	ATXN2 expr inh	HT1080-NT tox	KB-V1 MDR tox	S2 tox
COc1ccc(CNC(=O)C(c2ccc(C)cc2)N(Cc2cccs2)C(=O)c2ccc3c(c2)OCCO3)cc1 (stereo not drawn)	12.6µM*	i	-25.8%	?	4.61µM*	i
CC1CCCN(C(=O)CCCn2c(=S)[nH]c3ccccc3c2=O)C1 (stereo not drawn)	13.4%	i	-4.6%	1.7%	8.2µM*	i
CCn1c(-c2ccc(C)cc2)n[nH]c1=S	-1.0%	?	-8.0%	-1.9%	18.4µM*	i
O=C(CSc1nccc(=O)[nH]1)Nc1ccc(N2CCOCC2)cc1	5.5%	i	5.7%	3.0%	i	i
CC(Sc1nnc(-c2ccco2)n1-c1ccccc1)C(=O)NCC1CCCO1 (stereo not drawn)	9.8%	i	0.3%	6.3%	20.6µM*	i
COc1ccc(C2=Nc3ccccc3N(C(=O)c3ccc4c(c3)OCO4)C2C(=O)NCc2ccccc2)cc1 (stereo not drawn)	?	4.61µM*	·	-41.0%	?	·
COc1cccc(-c2ccc(O)c(CNCc3cccc(OC)c3OC)c2)n1	·	·	·	·	·	i
O=C(NN=Cc1ccccc1O)C1CC1	-4.5%	i	0.0%	1.3%	?	i
CN(C)CCCNc1nc2cc(-c3ccccc3)sc2c(=O)n1C	?	i	-1.6%	9.2µM*	i	i
CCOc1ccc(/C=C(\C#N)C(=O)Nc2sc3c(c2C(=O)OC)CCC3)cc1OC	·	i	6.4%	·	i	i
COc1cc(NC(=O)c2cnc(N)o2)cc(C(=O)Nc2cccc(C(F)(F)F)c2)c1	-18.7%	?	?	-15.9%	i	20µM*
COc1ccccc1-c1c(C)c(C)nc(N)c1C#N	-1.2%	i	-3.6%	2.4%	i	i
Cc1ccc(C(=O)C2Oc3ccccc3C3CC(c4ccc(C)cc4)=NN23)cc1 (stereo not drawn)	9.3%	i	20.6%	7.8%	20.6µM*	?
COc1cnc(-c2ccccn2)nc1Sc1ccc(F)cc1	-24.7%	i	0.0%	20.6µM*	i	i
COc1ccccc1NC(=O)CSC1=Nc2ccccc2C2=NC(CCC(=O)NCc3ccco3)C(=O)N12 (stereo not drawn)	·	i	·	·	i	·
CN=C1SC(CC(=O)Nc2ccccc2F)C(=O)N1C (stereo not drawn)	0.4%	i	0.6%	-1.5%	i	i
